Measurements reported in PubChem BioAssay AID1159580 (chemical genetic matrix, 2015).
About 2,000 (36%) of roughly 5,500 compounds were called active. Roughly 18% stayed inconclusive and do not appear here. Rule as the data show it: active = normalized growth mostly below about 0.91 (no sharp cut-off); inconclusive = no clear call, values can overlap the other calls; inactive = mostly above about 0.92. The list shows a part of the results.

Test: chemical genetic growth profiling, strain panel (AID 1159580);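 also: tested at 20 µM; growth read once vehicle control cultures reached saturation at 30 °C; 1 = growth at the plate median or of vehicle wells; lower values mean less growth of the strain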
Details: growth OD

Measured: normalized growth

CC12CCC(CC1)C(C)(C)O2
inactive: S. cerevisiae deletion strains, locus YJL187C, strain SWE1 (second series), stronger effect = lower value 1 | S. cerevisiae deletion strains, locus YJL187C, strain SWE1, stronger effect = lower value 0.989 | S. cerevisiae deletion strains, locus YJR043C, strain POL32, stronger effect = lower value 0.989 | S. cerevisiae deletion strains, locus YJR066W, strain TOR1, stronger effect = lower value 0.94 | S. cerevisiae deletion strains, locus YKL009W, strain mrt4, stronger effect = lower value 1.03 | S. cerevisiae deletion strains, locus YKL068W, stronger effect = lower value 1.01 | S. cerevisiae deletion strains, locus YKL085W, strain MDH1 (second series), stronger effect = lower value 1.01 | S. cerevisiae deletion strains, locus YKL085W, strain MDH1, stronger effect = lower value 1.01 | S. cerevisiae deletion strains, locus YKL160W, strain elf1, stronger effect = lower value 1 | S. cerevisiae deletion strains, locus YKR001C, strain vps1, stronger effect = lower value 1.01 | S. cerevisiae deletion strains, locus YKR026C, strain gcn3, stronger effect = lower value 0.977 | S. cerevisiae deletion strains, locus YKR091W, strain srl3, stronger effect = lower value 0.993 | S. cerevisiae deletion strains, locus YLL001W, strain dnm1, stronger effect = lower value 0.985 | S. cerevisiae deletion strains, locus YLL026W, stronger effect = lower value 0.977 | S. cerevisiae deletion strains, locus YLL041C, strain sdh2, stronger effect = lower value 0.974 | S. cerevisiae deletion strains, locus YLR027C, strain aat2, stronger effect = lower value 0.97 | S. cerevisiae deletion strains, locus YLR039C, strain RIC1, stronger effect = lower value 1.01 | S. cerevisiae deletion strains, locus YLR058C, strain SHM2, stronger effect = lower value 1.01 | S. cerevisiae deletion strains, locus YLR102C, strain apc9, stronger effect = lower value 1.01 | S. cerevisiae deletion strains, locus YLR113W, strain HOG1, stronger effect = lower value 0.994 | S. cerevisiae deletion strains, locus YLR221C, strain rsa3, stronger effect = lower value 0.98 | S. cerevisiae deletion strains, locus YLR258W, strain gsy2, stronger effect = lower value 0.976 | S. cerevisiae deletion strains, locus YLR262C, strain YPT6 (second series), stronger effect = lower value 1.03 | S. cerevisiae deletion strains, locus YLR262C, strain YPT6, stronger effect = lower value 1 | S. cerevisiae deletion strains, locus YLR268W, strain sec22, stronger effect = lower value 0.994 | S. cerevisiae deletion strains, locus YLR320W, strain mms22, stronger effect = lower value 0.994 | S. cerevisiae deletion strains, locus YLR330W, strain CHS5, stronger effect = lower value 1.01 | S. cerevisiae deletion strains, locus YLR342W, strain FKS1 (second series), stronger effect = lower value 1.04 | S. cerevisiae deletion strains, locus YLR342W, strain FKS1, stronger effect = lower value 0.974 | S. cerevisiae deletion strains, locus YLR357W, strain rsc2, stronger effect = lower value 0.932 | S. cerevisiae deletion strains, locus YLR370C, strain arc18, stronger effect = lower value 0.972 | S. cerevisiae deletion strains, locus YLR371W, strain rom2, stronger effect = lower value 1.02 | S. cerevisiae deletion strains, locus YLR384C, strain iki3, stronger effect = lower value 0.974 | S. cerevisiae deletion strains, locus YLR418C, strain cdc73, stronger effect = lower value 1.05 | S. cerevisiae deletion strains, locus YML016C, strain PPZ1, stronger effect = lower value 1.01 | S. cerevisiae deletion strains, locus YML032C, strain rad52, stronger effect = lower value 1.02 | S. cerevisiae deletion strains, locus YML120C, strain ndi1, stronger effect = lower value 0.988 | S. cerevisiae deletion strains, locus YML124C, strain tub3, stronger effect = lower value 1.02 | S. cerevisiae deletion strains, locus YMR058W, strain fet3, stronger effect = lower value 0.98 | S. cerevisiae deletion strains, locus YMR078C, strain ctf18, stronger effect = lower value 1.01 | S. cerevisiae deletion strains, locus YMR125W, strain sto1, stronger effect = lower value 0.977 | S. cerevisiae deletion strains, locus YMR129W, stronger effect = lower value 0.992 | S. cerevisiae deletion strains, locus YMR205C, strain PFK2, stronger effect = lower value 0.99 | S. cerevisiae deletion strains, locus YMR223W, strain ubp8, stronger effect = lower value 1.03 | S. cerevisiae deletion strains, locus YMR231W, strain pep5, stronger effect = lower value 0.957 | S. cerevisiae deletion strains, locus YMR307W, strain GAS1, stronger effect = lower value 0.998 | S. cerevisiae deletion strains, locus YNL067W, strain RPL9B, stronger effect = lower value 1 | S. cerevisiae deletion strains, locus YNL071W, strain lat1, stronger effect = lower value 0.984 | S. cerevisiae deletion strains, locus YNL183C, strain NPR1, stronger effect = lower value 0.907 | S. cerevisiae deletion strains, locus YNL209W, strain ssb2, stronger effect = lower value 0.98 | S. cerevisiae deletion strains, locus YNL233W, strain BNI4, stronger effect = lower value 1.01 | S. cerevisiae deletion strains, locus YNL248C, strain rpa49, stronger effect = lower value 0.978 | S. cerevisiae deletion strains, locus YNL250W, strain rad50, stronger effect = lower value 0.99 | S. cerevisiae deletion strains, locus YNL271C, strain bni1, stronger effect = lower value 1.01 | S. cerevisiae deletion strains, locus YNL298W, strain CLA4, stronger effect = lower value 1.02 | S. cerevisiae deletion strains, locus YNL307C, strain MCK1, stronger effect = lower value 1.01 | S. cerevisiae deletion strains, locus YNL322C, strain KRE1 (second series), stronger effect = lower value 0.967 | S. cerevisiae deletion strains, locus YNR049C, strain mso1, stronger effect = lower value 0.983 | S. cerevisiae deletion strains, locus YNR052C, strain pop2, stronger effect = lower value 1.01 | S. cerevisiae deletion strains, locus YOL012C, strain htz1 0.871 | S. cerevisiae deletion strains, locus YOL147C, strain pex11, stronger effect = lower value 1.01 | S. cerevisiae deletion strains, locus YOR001W, strain rrp6, stronger effect = lower value 0.98 | S. cerevisiae deletion strains, locus YOR061W, strain CKA2, stronger effect = lower value 1.01 | S. cerevisiae deletion strains, locus YOR069W, strain VPS5, stronger effect = lower value 1 | S. cerevisiae deletion strains, locus YOR070C, strain gyp1, stronger effect = lower value 0.971 | S. cerevisiae deletion strains, locus YOR080W, strain dia2, stronger effect = lower value 0.975 | S. cerevisiae deletion strains, locus YOR083W, strain WHI5, stronger effect = lower value 0.992 | S. cerevisiae deletion strains, locus YOR106W, strain vam3, stronger effect = lower value 0.954 | S. cerevisiae deletion strains, locus YOR136W, strain idh2, stronger effect = lower value 1 | S. cerevisiae deletion strains, locus YOR144C, strain elg1, stronger effect = lower value 1.01 | S. cerevisiae deletion strains, locus YOR184W, strain ser1, stronger effect = lower value 1 | S. cerevisiae deletion strains, locus YOR231W, strain MKK1, stronger effect = lower value 1.01 | S. cerevisiae deletion strains, locus YOR265W, strain rbl2, stronger effect = lower value 0.999 | S. cerevisiae deletion strains, locus YOR270C, strain vph1, stronger effect = lower value 1.02 | S. cerevisiae deletion strains, locus YOR290C, strain snf2, stronger effect = lower value 0.979 | S. cerevisiae deletion strains, locus YOR316C, strain cot1, stronger effect = lower value 1.02 | S. cerevisiae deletion strains, locus YPL051W, strain arl3, stronger effect = lower value 0.973 | S. cerevisiae deletion strains, locus YPL055C, strain LGE1, stronger effect = lower value 1.02 | S. cerevisiae deletion strains, locus YPL078C, strain atp4, stronger effect = lower value 0.995 | S. cerevisiae deletion strains, locus YPL106C, strain sse1, stronger effect = lower value 0.978 | S. cerevisiae deletion strains, locus YPL240C, strain hsp82, stronger effect = lower value 0.968 | S. cerevisiae deletion strains, locus YPL256C, strain CLN2, stronger effect = lower value 0.977 | S. cerevisiae deletion strains, locus YPR119W, strain clb2, stronger effect = lower value 1.02 | S. cerevisiae deletion strains, locus YPR141C, strain kar3, stronger effect = lower value 1.03 | S. cerevisiae deletion strains, locus YPR163C, strain tif3, stronger effect = lower value 1.02 | S. cerevisiae deletion strains, locus YPR167C, strain met16, stronger effect = lower value 1.02 | S. cerevisiae deletion strains, strain wtn01, stronger effect = lower value 1.03 | S. cerevisiae strains, strain wild type, stronger effect = lower value 1.01
